The values that follow come from PubChem BioAssay (NCI).

Some test systems named below: T-47D breast; MDA-MB-435 melanoma; SW-620 colon; MCF7 breast; HCT-116 colon; HCC-2998 colon; KM12 colon; BT-549 breast.
Holding throughout (assay): NCI-60 one-dose screen, 48 h (100 = growth as untreated, 0 = no growth, -100 = all killed)
What all share (details): 10 µM unless noted

Compounds without any hit were thinned out: in the full panel of roughly 83,000, 20% have a hit.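 Compound tested at a single concentration for 48 hours in 96-well plates; a percent growth value below 10 was scored as active.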 Unmarked numbers belong to inactive results. Activity calls are given as the source filed them.

For `CC(C)(C)CC(C)(C)NCc1cc(C(C)(C)C)cc(CNC(C)(C)CC(C)(C)C)c1O`, the growth is 14.5% in the experiment with T-47D breast; 81.5% with MDA-MB-435 melanoma; 75.3% in the experiment on SW-620 colon; 31.6% in the experiment on MCF7 breast; 26.1% in the experiment on HCT-116 colon; 31.1% in the experiment on HCC-2998 colon. Also, the growth in the experiment on KM12 colon is 75%.
On to `Clc1ccc2c(c1)-n1cccc1C(c1ccc3ccccc3c1)=NC2`, for which the growth in the experiment on T-47D breast was 76.5%; in the experiment on MDA-MB-435 melanoma it was 50.4%; in the experiment on MCF7 breast it was 84.4%; in the experiment on HCT-116 colon it was 66.4%; with HCC-2998 colon it was 87.9%; with KM12 colon, 71.8%.
Regarding `CCCOC(=O)C1c2cc3c(cc2CC(C)C1C(=O)OCCC)OCO3` (stereo not given), the growth in the experiment with T-47D breast was 86.2%; in the experiment on MDA-MB-435 melanoma, 104%; in the experiment with SW-620 colon, 101%; with MCF7 breast, 100%; with HCT-116 colon it was 60.1%; in the experiment with HCC-2998 colon, 98.6%. The growth with KM12 colon was 108%.
`CC(=O)[C@@]1(O)[C@H](C)C[C@H]2[C@@H]3C=C(C)C4=Cc5c(cnn5-c5ccccc5)C[C@]4(C)[C@H]3[C@@H](O)C[C@@]21C`: the growth in the experiment with T-47D breast is 44.4%; with MDA-MB-435 melanoma, 37.7%; with SW-620 colon, -59.9% (active); with MCF7 breast, 15.5%; in the experiment with HCT-116 colon, 14.4%; in the experiment with HCC-2998 colon, 19.8%. In addition, the growth in the experiment with KM12 colon was -45% (active).
With `CCCCn1cnc(-c2cc(-c3ccccc3)cc(C(F)(F)F)c2)n1`, the growth in the experiment with T-47D breast was 93.7%; in the experiment with BT-549 breast, 100%; in the experiment on MDA-MB-435 melanoma, 105%; in the experiment on MCF7 breast, 99.6%; with HCT-116 colon it was 96.7%; in the experiment on HCC-2998 colon, 108%. In the experiment on KM12 colon, the growth was 101%.
For `COc1cc(/C=C/c2ccc3c(Br)cc(Br)c(O)c3n2)ccc1O`, the growth in the experiment on T-47D breast was 4.66% (active); in the experiment with MDA-MB-435 melanoma it was 32%; in the experiment on SW-620 colon, 18.3%; in the experiment on MCF7 breast, 10.2%; in the experiment with HCT-116 colon, 1.68% (active); in the experiment on HCC-2998 colon it was 35%.
With `C/C(=N\OC(=O)Nc1cccc(Cl)c1)c1ccccc1`, the growth with T-47D breast is 95.9%; with BT-549 breast, 105%; in the experiment with MDA-MB-435 melanoma it was 93.1%; with MCF7 breast it was 88.1%; with HCT-116 colon, 103%; with HCC-2998 colon it was 116%. For the same compound, the growth in the experiment with KM12 colon is 109%.
Regarding `O=C1/C(=C\c2cccn2Cc2ccc(F)cc2)c2ccccc2N1c1c(Cl)cccc1Cl`, the growth was 95.6% in the experiment on BT-549 breast; 107% in the experiment with MDA-MB-435 melanoma; 92% with SW-620 colon; 12.6% with MCF7 breast; 70.8% in the experiment on HCT-116 colon; 81.5% in the experiment with HCC-2998 colon. In the experiment on KM12 colon, the growth is 54.4%.
As for `COc1cc(C)cc2oc3oc(=O)c(-c4csc(-c5cc6ccccc6oc5=O)n4)cc3c(=O)c12`, the growth was 107% in the experiment on BT-549 breast; 105% with MDA-MB-435 melanoma; 105% with SW-620 colon; 101% in the experiment on MCF7 breast; 106% in the experiment with HCT-116 colon; 106% in the experiment with HCC-2998 colon. Also, the growth in the experiment on KM12 colon is 107%.
With `Oc1c(-c2cc(C(F)(F)F)[nH]n2)cc(Cl)c(OCc2ccc(Cl)cc2)c1-c1ccc(Cl)c(C(F)(F)F)c1`, the growth with BT-549 breast was -11.9% (active); with MDA-MB-435 melanoma, -16.9% (active); in the experiment with SW-620 colon it was 8.41% (active); in the experiment with MCF7 breast it was 2.3% (active); in the experiment on HCT-116 colon, -23.8% (active); with HCC-2998 colon, 12.7%. Moreover, in the experiment with KM12 colon, the growth was 1.97% (active).
Regarding `O=c1[nH]c2ccccc2n2cc3cccnc3c12`, the growth in the experiment with BT-549 breast is 111%; with MDA-MB-435 melanoma, 12.5%; in the experiment on SW-620 colon, 31.5%; with MCF7 breast, 32.2%; in the experiment with HCT-116 colon it was 33%; in the experiment with HCC-2998 colon, 82.1%. In addition, the growth with KM12 colon was 52.6%.
Turning to `Nc1nc2ccc([C@@H]3Nc4ccc5[nH]ncc5c4[C@H]4[C@H]5CCC(C5)[C@H]43)cc2s1`, the growth in the experiment on BT-549 breast is 36.7%; with MDA-MB-435 melanoma, -62.4% (active); in the experiment on SW-620 colon it was -3.94% (active); in the experiment on MCF7 breast, -0.0226% (active); in the experiment with HCT-116 colon, 12.1%; in the experiment with HCC-2998 colon, 49.3%. Besides, the growth in the experiment with KM12 colon was 3.63% (active).
For `O=C(c1ccc(C(F)(F)F)c(Cl)c1)N(Cc1ccc(Cl)cc1)c1ccc(-c2cc(C(F)(F)F)[nH]n2)c(O)c1`, the growth in the experiment with BT-549 breast is 14.6%; with MDA-MB-435 melanoma, 10.1%; in the experiment with SW-620 colon, 17.2%; in the experiment on MCF7 breast it was 4.31% (active); in the experiment with HCT-116 colon, 3.75% (active); in the experiment on HCC-2998 colon, 13.6%. Besides, the growth in the experiment with KM12 colon was 10%.
Turning to `O=C(O)c1cn(-c2ccccc2)nc1-c1ccc(O)cc1`, the growth in the experiment with BT-549 breast was 99.3%; in the experiment with MDA-MB-435 melanoma it was 103%; in the experiment on SW-620 colon, 98.5%; in the experiment on MCF7 breast, 88.7%; with HCT-116 colon, 96.4%; with HCC-2998 colon, 95.5%.
Turning to `Cc1ccc(-c2cnc3sc4ccc(Cl)cc4n23)cc1`, the growth in the experiment on BT-549 breast was 100%; in the experiment on MDA-MB-435 melanoma it was 105%; in the experiment on SW-620 colon, 89.7%; in the experiment with MCF7 breast it was 81.5%; with HCT-116 colon it was 89%; in the experiment with HCC-2998 colon, 105%. In addition, in the experiment on KM12 colon, the growth is 96.5%.
For the compound `C#CC[C@@H]1C[C@]2(C)[C@H]3CC[C@@H]4[C@H]5C(C(=C)C)CC[C@]5(C(=O)NCCN(CCN)CCN)CC[C@@]4(C)[C@]3(C)CC[C@H]2C(C)(C)[C@H]1OC(C)=O` (stereo not given in full), the growth in the experiment on BT-549 breast is 110%; in the experiment with MDA-MB-435 melanoma, 84.8%; in the experiment on SW-620 colon, 15.2%; in the experiment on MCF7 breast it was -59.9% (active); in the experiment with HCT-116 colon, 2.57% (active); with HCC-2998 colon, 81.1%. Also, the growth in the experiment with KM12 colon is 60%.
As to `CN1CCN(Cc2ccc(NC(=O)c3cncc(C#Cc4ncc5ccccn45)c3)cc2C(F)(F)F)CC1`, the growth in the experiment on BT-549 breast was 39.3%; in the experiment with MDA-MB-435 melanoma, 28.1%; in the experiment on SW-620 colon it was 1.35% (active); in the experiment with MCF7 breast, -6.36% (active); in the experiment with HCT-116 colon, -51.5% (active); with HCC-2998 colon it was 48.6%.
As for `Fc1cnccc1-c1nc2ccc3[nH]ncc3c2c2c1CCCC2`, the growth is 16.1% in the experiment with BT-549 breast; 10.4% with MDA-MB-435 melanoma; 14.6% with SW-620 colon; 34.7% with MCF7 breast; 7.21% (active) in the experiment with HCT-116 colon; 37.5% with HCC-2998 colon.
As for `CN1CCN(Cc2ccc(NC(=O)c3cncc(C#Cc4cnc5cccnn45)c3)cc2C(F)(F)F)CC1`, the growth was 6.96% (active) in the experiment on BT-549 breast; 1.81% (active) in the experiment with MDA-MB-435 melanoma; -3.38% (active) with SW-620 colon; 3.61% (active) in the experiment on MCF7 breast; 3.88% (active) with HCT-116 colon; 9.55% (active) in the experiment on HCC-2998 colon. In the experiment on KM12 colon, the growth was -12.3% (active).
Take `COc1ccc(C2CC(c3ccc(Nc4ccnc5cc(Cl)ccc45)cc3)=NN2c2ccccc2)cc1` (stereo not given): the growth in the experiment with BT-549 breast is 99.8%; with MDA-MB-435 melanoma, 80.3%; in the experiment on SW-620 colon, 96.3%; with MCF7 breast, 81.9%; in the experiment on HCT-116 colon, 72.4%; in the experiment on HCC-2998 colon it was 101%. Besides, the growth with KM12 colon was 94.2%.
Consider `Cn1nc(C(F)(F)F)cc1-c1c[nH]c(OCc2ccc(Cl)cc2)c(-c2ccc(Cl)c(C(F)(F)F)c2)c1=O`, for which the growth was 2.51% (active) in the experiment with BT-549 breast; 1.96% (active) in the experiment with MDA-MB-435 melanoma; 12.6% with SW-620 colon; 1.28% (active) in the experiment with MCF7 breast; 4.49% (active) in the experiment with HCT-116 colon; 13.3% in the experiment on HCC-2998 colon. The growth with KM12 colon was 8.85% (active).
With `COc1ccc(/C(=C\c2ccc3c(c2)OCO3)C(=O)Nc2nc3ccc(F)cc3s2)cc1OC`, the growth in the experiment on BT-549 breast is 97.1%; in the experiment on MDA-MB-435 melanoma it was 99.8%; with SW-620 colon it was 104%; in the experiment with MCF7 breast it was 94.9%; in the experiment with HCT-116 colon, 97.7%; with HCC-2998 colon, 109%. Also, the growth in the experiment on KM12 colon was 96.3%.
Regarding `C#CC[C@@H]1C[C@]2(C)[C@H]3CC[C@@H]4[C@H]5C(C(=C)C)CC[C@]5(C(=O)NCCCCN)CC[C@@]4(C)[C@]3(C)CC[C@H]2C(C)(C)[C@H]1OC(C)=O` (stereo not given in full), the growth in the experiment with BT-549 breast was 41.2%; with MDA-MB-435 melanoma it was -92.2% (active); with SW-620 colon, -66.8% (active); in the experiment with MCF7 breast, -71.6% (active); with HCT-116 colon it was -85.7% (active); with HCC-2998 colon, -11.1% (active). In addition, the growth in the experiment with KM12 colon was -66.8% (active).
As for `C[C@@H](C[C@H](CC1CC1)c1ccccc1)c1ccc2ccccc2c1`, the growth in the experiment on BT-549 breast is 106%; in the experiment on MDA-MB-435 melanoma, 102%; in the experiment with SW-620 colon, 93.6%; with MCF7 breast it was 108%; with HCT-116 colon, 98.6%; in the experiment on HCC-2998 colon it was 101%. The growth with KM12 colon was 103%.
With `CCCCCCCCCCCCCCCCOc1ccc(S(=O)(=O)N(C)C)cc1[N+](=O)[O-]`, the growth in the experiment with BT-549 breast was 97.4%; with MDA-MB-435 melanoma, 107%; in the experiment on SW-620 colon it was 113%; in the experiment with MCF7 breast, 95.8%; in the experiment with HCT-116 colon it was 98.2%; in the experiment with HCC-2998 colon, 122%. Also, in the experiment with KM12 colon, the growth was 112%.
